Source: PubChem BioAssay (NCATS)

Legend:
[1] = qHTS profiling of the MIPE4 collection as inhibitors of Plasmodium falciparum (3D7) proliferation (AID 743344);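 note: scaled between DMSO vehicle wells and 0.29 µM artemisinin as full inhibition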; conditions: P. falciparum 3D7 in erythrocytes, SYBR Green DNA fluorescence, 72 h; at 28.5 µM unless noted
In short: (§1)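 Parasite DNA was quantified by SYBR Green I fluorescence (ex 485, em 535 nm) after overnight lysis in saponin/Triton buffer at room temperature. Cultures at 0.3% parasitemia and 2.5% hematocrit were first exposed to compound for 72 h at 37 C; signals were normalised to artemisinin (0.29 uM) and vehicle wells.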

[2] = qHTS profiling of the MIPE4 collection as inhibitors of Plasmodium falciparum (DD2) proliferation (AID 743345); conditions: P. falciparum Dd2 in erythrocytes, SYBR Green DNA, 72 h; at 28.5 µM unless noted
In short: as §1

[3] = qHTS profiling of the MIPE4 collection as inhibitors of Plasmodium falciparum (DD2) proliferation (Rep 2) (AID 743346); conditions: P. falciparum Dd2 in erythrocytes, SYBR Green DNA, 72 h; at 28.5 µM unless noted
In short: as §1

[4] = qHTS profiling of the MIPE4 collection as inhibitors of Plasmodium falciparum (HB3) proliferation (AID 743347);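 note: plate controls were DMSO vehicle wells for no effect and artemisinin wells for full effect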; conditions: P. falciparum HB3 in erythrocytes, SYBR Green DNA, 72 h; at 28.5 µM unless noted
In short: as §1

[5] = High-throughput drug toxicity screening in the BPDCN cell line Gen2.2 (AID 1224824); conditions: Gen2.2 BPDCN cells; at 45.8 µM (top of the series) unless noted;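 note: cells exposed to compounds for 48 h before reading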
In short: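 Seed 500 exponentially growing Gen2.2 cells/well; add compounds by pin tool; incubate 48 h, 37 °C, 5% CO2; add CellTiter-Glo, 15 min RT; read luminescence. % activity vs DMSO (100%) and bortezomib (0%).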

[6] = High-throughput drug toxicity screening in the BPDCN cell line Cal-1 (AID 1224825); conditions: Cal-1 BPDCN cell viability, qHTS; at 45.8 µM (top of the series) unless noted
In short: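 CellTiter-Glo luminescence after 48 h compound exposure; percent activity scaled with DMSO as 100% and bortezomib (9.2 uM final) as 0%. Cal-1 cells seeded at 500/well in RPMI, 10% FBS, no phenol red.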

SMILES	parasite growth, % of DMSO control [1]	parasite growth remaining, % of DMSO control (lower = more inhibition) [2]	parasite growth, % of control (lower = inhibition) [3]	growth, % of control [4]	cell viability, % of control (lower = more cytotoxic) [5]	viability (% of control) [6]
COc1cc(C(=O)NS(=O)(=O)c2ccccc2C)ccc1Cc1cn(C)c2ccc(NC(=O)OC3CCCC3)cc12	5.96%	7.78%	16.7%	7.01%	13%	4.45%
CC(C)c1cc(-c2n[nH]c(=O)n2-c2ccc3c(ccn3C)c2)c(O)cc1O	5.55%	8.22%	8.97%	1.94%	4.99%	10.7%
O=c1[nH]c(=O)n(C2CCCO2)cc1F (configuration not stated)	404% [at 57.5 µM]	99.7% [at 57.5 µM]	110% [at 57.5 µM]	412% [at 57.5 µM]	130% [at 92.2 µM]	116% [at 92.2 µM]
CC(C)c1noc(N2CCC(COc3ccc(-c4ccc(S(C)(=O)=O)cc4)nc3)CC2)n1	22.7%	23.2%	49.7%	20.9%	87.9%	68.8%
COc1ccc(F)c(F)c1C(=O)c1cnc(NC2CCN(S(C)(=O)=O)CC2)nc1N	27.7%	60.1%	26%	37.7%	2.27%	2%
CC(C)c1cc(C(=O)N2Cc3ccc(CN4CCN(C)CC4)cc3C2)c(O)cc1O	5.55%	7.69%	9.28%	2.52%	29.3%	15%
Nc1ncnc2c1c(-c1cccc(OCc3ccccc3)c1)cn2C1CC(CN2CCCC2)C1 (configuration not stated)	5.35%	7.32%	9.07%	8.63%	5.16%	1.43%
O=C(c1cncc(Br)c1)N1CCC(N2CCCC2)CC1	102%	105%	80.8%	96.9%	144%	126%
Cc1c(CN2CCN(S(C)(=O)=O)CC2)sc2c(N3CCOCC3)nc(-c3cnc(N)nc3)nc12	5.64%	14.2%	18.4%	5.68%	16.1%	19.3%
O=C(Nc1ncc(-c2cc(C(F)F)nn2-c2c(Cl)cccc2Cl)s1)C1CC1	10.3%	26.5%	31.4%	19.5%	23.6%	9.09%
CCS(=O)(=O)c1cccc(-c2cc(C(=O)NC3CCN(C)CC3)c(C)c3[nH]c4ncc(C)cc4c23)c1	5.84%	9.76%	15.1%	7.05%	7.25%	2.47%
CCc1cc2c(cc1N1CCC(N3CCOCC3)CC1)C(C)(C)c1[nH]c3cc(C#N)ccc3c1C2=O	12.5%	8.84%	33.7%	12.5%	258%	76.4%
